Laboratory results from PubChem BioAssay (EPA / NIEHS).
Where “and” joins values, the source holds several entries; their conditions need not be identical. Equal entries are not always repeated. Records with an inconclusive call do not appear. Some compounds were tested as several samples or in several runs, with calls that do not always agree. Calls of active or inactive are those of the source. How the source made its calls, unless noted: active means hit-call score of the fitted dose curve at least 0.9, where 1 is the maximum; inconclusive means response in the unintended direction; inactive means score below 0.9.

Key:
[1] = read-out: xenobiotic metabolism (CYP1A2), CYP1A2 (gene 1544); test: CLD_CYP1A2_6hr: CellzDirect (CLD) Gene Expression Assay for xenobiotic metabolism (CYP1A2) at 6 hours (AID 2283663);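 on AC50: potency is for induction meaning a rise in mRNA above DMSO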
Summary of the method: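 mRNA levels quantified by quantitative nuclease protection assay with chemiluminescence, 6 h after dosing human primary hepatocyte cultures (two donors) across several concentrations, vehicle 0.2% DMSO. Induction fitted upward versus DMSO; phase-contrast cytotoxicity annotated.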

[2] = CCTE_Simmons_CellTiterGLO_HEK293T: Viability Assessment in CCTE's Assays for Thyroperoxidase (TPO) Inhibition, Simmons Lab (AID 2283665);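 on AC50: cells exposed to compound for 24 h before readout; actives reduce ATP signal below DMSO vehicle meaning cytotoxicity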
Summary of the method: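 Cells were seeded overnight, then exposed to an eight-point series up to 87.5 uM final for 24 hours. CellTiter-Glo reagent was added and luminescence read after 20 min, giving ATP-based viability versus DMSO.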

[3] = read-out: organic anion transporter (SLCO1B1), SLCO1B1 (gene 10599); test: CLD_SLCO1B1_6hr: CellzDirect (CLD) Gene Expression Assay for organic anion transporter (SLCO1B1) at 6 hours (AID 2283668);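 further: active means mRNA induction above DMSO baseline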
Summary of the method: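 SLCO1B1 mRNA induction measured 6 h after dosing by quantitative nuclease protection with chemiluminescent read-out, in human primary hepatocyte cultures given chemicals at several concentrations (vehicle 0.2% DMSO). Increase over DMSO baseline fitted; morphology-based cytotoxicity annotated yes/no.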

[4] = read-out: Cytochrome P450 (CYP24A1_1), CYP24A1 (gene 1591); test: LTEA_HepaRG_CYP24A1_1: Life Technologies and Expression Analysis (LTEA) Assay for Cytochrome P450 (CYP24A1_1) using HepaRG (AID 2283671; active means hit-call score of the fitted dose curve at least 0.9, where 1 is the maximum; inactive means score below 0.9); settings: mRNA level, 48 h; actives raise or lower the signal
Summary of the method: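 Readout is CYP24A1 transcript level by qRT-PCR, normalized to three housekeeping genes, with gain or loss of signal fitted against 0.5% DMSO. Human HepaRG cells received compound for 48 h at up to 100 uM.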

[5] = read-out: glucuronosyltransferase (UGT1A1), UGT1A1 (gene 54658); test: CLD_UGT1A1_6hr: CellzDirect (CLD) Gene Expression Assay for glucuronosyltransferase (UGT1A1) at 6 hours (AID 2283672)
Summary of the method: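 UGT1A1 mRNA induction, read by quantitative nuclease protection assay, 6 h after dosing primary human hepatocytes (two donors, 0.2% DMSO vehicle). Gain of signal fitted relative to vehicle.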

[6] = read-out: xenobiotic metabolism (CYP1A1), CYP1A1 (gene 1543); test: CLD_CYP1A1_24hr: CellzDirect (CLD) Gene Expression Assay for xenobiotic metabolism (CYP1A1) at 24 hours (AID 2283673);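 further: CYP1A1 mRNA level by quantitative nuclease protection with chemiluminescence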
Summary of the method: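 Transcript levels were read at 24 h by qNPA chemiluminescence in human liver primary cells. Cells got daily fresh dosing at multiple concentrations (vehicle 0.2% DMSO). Induction fitted upward against DMSO; phase-contrast cytotoxicity annotated.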

[7] = read-out: ABC Transporter (ABCB11), ABCB11 (gene 8647); test: CLD_ABCB11_6hr: CellzDirect (CLD) Gene Expression Assay for ABC Transporter (ABCB11) at 6 hours (AID 2283675);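 further: hits raise ABCB11 mRNA level so AC50 marks induction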
Summary of the method: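 Read-out was ABCB11 mRNA gain of signal by quantitative nuclease protection assay, relative to 0.2% DMSO vehicle, 6 h post-dose. Cells were primary human hepatocytes from two donors, treated across multiple concentrations; phase-contrast cytotoxicity noted yes/no.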

[8] = Tanguay_ZF_120hpf_TR_legacy: (Legacy) Oregon State University Tanguay Lab 120 Hour Post-fertilization zebrafish Assay for Touch Response (AID 2283667)
Summary of the method: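 Binary touch-response call at 120 hpf, analysed as gain of signal versus DMSO baseline. Wild-type 5D larvae, static exposure at 28C, 0.64% DMSO final; 5uM trimethyltin chloride as positive control.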

[9] = read-out: sulfotransferase (SULT2A), SULT2A1 (gene 6822); test: CLD_SULT2A_6hr: CellzDirect (CLD) Gene Expression Assay for sulfotransferase (SULT2A) at 6 hours (AID 2283669);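 further: hits raise transcript level above the DMSO vehicle baseline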
Summary of the method: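 Measured 6 h after dosing, SULT2A1 mRNA in human hepatocyte lysates was quantified by S1 nuclease protection with chemiluminescent detection. Increases fitted against 0.2% DMSO vehicle baseline; phase-contrast cytotoxicity recorded yes/no.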

[10] = read-out: alkyl and aryl transferase (GSTA2), GSTA2 (gene 2939); test: CLD_GSTA2_6hr: CellzDirect (CLD) Gene Expression Assay for alkyl and aryl transferase (GSTA2) at 6 hours (AID 2283666)
Summary of the method: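 GSTA2 transcript induction at 6 h, quantified by nuclease protection (qNPA) with chemiluminescent detection, in human liver primary hepatocytes exposed to several compound concentrations with 0.2% DMSO as baseline; phase-contrast morphology annotated apparent cytotoxicity.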

Measured: AC50

CCOP(=S)(Oc1cnc(C(C)(C)C)nc1)OC(C)C (centres undefined)
inactive: [1] | [3] | [4] | [5]
active: [2] 31.4 µM | [6] 7.48 µM | [7] 27.4 µM

CC(Oc1cccc(Cl)c1)C(=O)O (centres undefined)
inactive: [1] | [8] | [5] | [6] | [7]

CCC(CC)Nc1c([N+](=O)[O-])cc(C)c(C)c1[N+](=O)[O-]
active: [6] 20 µM
inactive: [1] | [3] | [5] | [7]

CCOP(=S)(OCC)OC(Cl)C(Cl)(Cl)Cl (centres undefined)
inactive: [1] | [3] | [9] | [5] | [7]
active: [2] 64.7 µM | [6] 4.46 µM

CN(C)[C@@H]1C(=O)C(C(N)=O)=C(O)[C@@]2(O)C(=O)C3=C(O)c4c(O)cccc4[C@@](C)(O)[C@H]3[C@H](O)[C@@H]12
active: [2] 5.47 µM and 53.8 µM
inactive: [1] | [2] | [10] | [8] | [5]

CCCSP(=O)(OCC)SCCC
active: [6] 2.42 µM
not listed: [4] | [8] | [10]
inactive: all other assays above

CCCCOC(=O)[C@@H](C)Oc1ccc(Oc2ccc(C#N)cc2F)cc1
inactive: [1] | [8] | [5] | [6]

CCOP(=S)(OCC)Oc1ccc([N+](=O)[O-])cc1
inactive: [2] | [5]
active: [1] 2.19 µM | [6] 5.99 µM

CCOC(=O)CC(SP(=O)(OC)OC)C(=O)OCC (centres undefined)
active: [6] 5.29 µM
inactive: [1] | [2] | [4] | [5] | [7]

CC[C@H](C)[C@H]1O[C@]2(C=C[C@@H]1C)C[C@@H]1C[C@@H](C/C=C(\C)[C@@H](O[C@H]3C[C@H](OC)[C@@H](O[C@H]4C[C@H](OC)[C@@H](NC)[C@H](C)O4)[C@H](C)O3)[C@@H](C)/C=C/C=C3\CO[C@@H]4[C@H](O)C(C)=C[C@@H](C(=O)O1)[C@]34O)O2
inactive: [4] | [5] | [6] | [7]
active: [1] 10.5 µM | [3] 30.7 µM

COP(=O)(OC)SCn1c(=O)oc2cc(Cl)cnc21
inactive: [1] | [2] | [6] | [7]

O=c1ccc(=O)[nH][nH]1
inactive: [1] | [2] | [8] | [3] | [5] | [7]

CCc1cccc(C)c1N(C(=O)CCl)C(C)COC (centres undefined)
active: [6] 4.65 µM
inactive: [1] | [8] | [5]

N#CSCSC#N
active: [2] 9.47 µM
inactive: [1] | [3] | [5] | [6] | [7]

CSc1nnc(C(C)(C)C)c(=O)n1N
inactive: [1] | [3] | [5] | [6]

CCOP(=S)(OCC)Oc1cc(C)nc(C(C)C)n1
active: [1] 0.589 µM | [2] 83.2 µM | [6] 6.62 µM
inactive: [3] | [5] | [7]

CC(C)N(C(=O)SCC(Cl)=C(Cl)Cl)C(C)C
inactive: [1] | [3] | [5] | [6] | [7]

C#CCC1=C(C)C(OC(=O)C2C(C=C(C)C)C2(C)C)CC1=O (centres undefined)
active: [6] 20 µM
inactive: [1] | [3] | [9] | [5] | [7]

Cc1ccn2nc(S(=O)(=O)Nc3c(F)cccc3F)nc2n1
inactive: [1] | [3] | [5] | [6]

CCCOCC(=Nc1ccc(Cl)cc1C(F)(F)F)n1ccnc1
inactive: [3] | [5] | [7]
active: [1] 1.89 µM | [2] 21.3 µM | [6] 2.36 µM

C[Si](Cn1cncn1)(c1ccc(F)cc1)c1ccc(F)cc1
active: [6] 2.21 µM
inactive: [1] | [3] | [5] | [7]

CCOP(=O)(OCC)Oc1cc(C)nc(C(C)C)n1
inactive: [1] | [3] | [9] | [5] | [6] | [7]

CCC(=NOC/C=C/Cl)C1=C(O)CC(C2CCOCC2)CC1=O (centres undefined)
inactive: [1] | [2] | [3] | [5]

CC1=NNC(=O)N(/N=C/c2cccnc2)C1
inactive: [1] | [10] | [3] | [5] | [7]
active: [6] 4.96 µM

CCOP(=O)(NC(C)C)Oc1ccc(SC)c(C)c1 (centres undefined)
active: [1] 4.22 µM | [6] 20 µM
inactive: [3] | [5]

Cc1nn(-c2cc(NS(C)(=O)=O)c(Cl)cc2Cl)c(=O)n1C(F)F
inactive: [1] | [8] | [3] | [9] | [5] | [6]

CCCCN(CC)c1c([N+](=O)[O-])cc(C(F)(F)F)cc1[N+](=O)[O-]
inactive: [1] | [8] | [4] | [5]
active: [6] 8.49 µM
